Assay results taken from PubChem BioAssay AID1159580 (chemical genetic matrix, 2015).
Where “and” joins values, the source holds several entries; their conditions need not be identical. Equal values may be shown once. In all, about 5,500 compounds went through this assay and about 2,000 (36%) were called active. About 18% were inconclusive and are not listed. Cut-off read from the data, not from the text of the source: active = normalized growth mostly below about 0.91 (no sharp cut-off); inconclusive = no clear call, values can overlap the other calls; inactive = mostly above about 0.92. This is one part of the list.

Assay: chemical genetic growth profiling, strain panel (AID 1159580);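 note: tested at 20 µM; growth read once vehicle control cultures reached saturation at 30 °C; 1 = growth at the plate median or of vehicle wells; lower values mean less growth of the strain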
Details: growth OD

Measured: normalized growth

CNCCCN1c2ccccc2CCc2ccccc21
inactive: S. cerevisiae deletion strains, locus YKL009W, strain mrt4, stronger effect = lower value 1 | S. cerevisiae deletion strains, locus YKL068W, stronger effect = lower value 1 | S. cerevisiae deletion strains, locus YKL085W, strain MDH1 (second series), stronger effect = lower value 1.04 | S. cerevisiae deletion strains, locus YKL085W, strain MDH1, stronger effect = lower value 1.04 | S. cerevisiae deletion strains, locus YKL160W, strain elf1, stronger effect = lower value 1.03 | S. cerevisiae deletion strains, locus YKL190W, strain CNB1, stronger effect = lower value 1 | S. cerevisiae deletion strains, locus YKR001C, strain vps1, stronger effect = lower value 0.997 | S. cerevisiae deletion strains, locus YKR026C, strain gcn3, stronger effect = lower value 1.01 | S. cerevisiae deletion strains, locus YKR091W, strain srl3, stronger effect = lower value 1.01 | S. cerevisiae deletion strains, locus YLL001W, strain dnm1, stronger effect = lower value 1.03 | S. cerevisiae deletion strains, locus YLL026W, stronger effect = lower value 1.03 | S. cerevisiae deletion strains, locus YLL041C, strain sdh2, stronger effect = lower value 1.01 | S. cerevisiae deletion strains, locus YLR027C, strain aat2, stronger effect = lower value 1.03 | S. cerevisiae deletion strains, locus YLR039C, strain RIC1, stronger effect = lower value 1.22 | S. cerevisiae deletion strains, locus YLR058C, strain SHM2, stronger effect = lower value 1.01 | S. cerevisiae deletion strains, locus YLR102C, strain apc9, stronger effect = lower value 1 | S. cerevisiae deletion strains, locus YLR113W, strain HOG1, stronger effect = lower value 1.02 | S. cerevisiae deletion strains, locus YLR221C, strain rsa3, stronger effect = lower value 0.978 | S. cerevisiae deletion strains, locus YLR258W, strain gsy2, stronger effect = lower value 1 | S. cerevisiae deletion strains, locus YLR262C, strain YPT6 (second series), stronger effect = lower value 1.09 | S. cerevisiae deletion strains, locus YLR262C, strain YPT6, stronger effect = lower value 1.16 | S. cerevisiae deletion strains, locus YLR268W, strain sec22, stronger effect = lower value 0.988 | S. cerevisiae deletion strains, locus YLR320W, strain mms22, stronger effect = lower value 0.987 | S. cerevisiae deletion strains, locus YLR330W, strain CHS5, stronger effect = lower value 1.01 | S. cerevisiae deletion strains, locus YLR342W, strain FKS1 (second series), stronger effect = lower value 0.997 | S. cerevisiae deletion strains, locus YLR342W, strain FKS1, stronger effect = lower value 1.04 | S. cerevisiae deletion strains, locus YLR357W, strain rsc2, stronger effect = lower value 0.985 | S. cerevisiae deletion strains, locus YLR370C, strain arc18, stronger effect = lower value 1.02 | S. cerevisiae deletion strains, locus YLR371W, strain rom2, stronger effect = lower value 0.988 | S. cerevisiae deletion strains, locus YLR384C, strain iki3, stronger effect = lower value 1.01 | S. cerevisiae deletion strains, locus YLR418C, strain cdc73, stronger effect = lower value 0.938 | S. cerevisiae deletion strains, locus YML016C, strain PPZ1, stronger effect = lower value 0.997 | S. cerevisiae deletion strains, locus YML032C, strain rad52, stronger effect = lower value 0.999 | S. cerevisiae deletion strains, locus YML120C, strain ndi1, stronger effect = lower value 1.04 | S. cerevisiae deletion strains, locus YML124C, strain tub3, stronger effect = lower value 1 | S. cerevisiae deletion strains, locus YMR058W, strain fet3, stronger effect = lower value 1.02 | S. cerevisiae deletion strains, locus YMR078C, strain ctf18, stronger effect = lower value 1 | S. cerevisiae deletion strains, locus YMR125W, strain sto1, stronger effect = lower value 0.985 | S. cerevisiae deletion strains, locus YMR129W, stronger effect = lower value 1.01 | S. cerevisiae deletion strains, locus YMR205C, strain PFK2, stronger effect = lower value 1.04 | S. cerevisiae deletion strains, locus YMR223W, strain ubp8, stronger effect = lower value 0.983 | S. cerevisiae deletion strains, locus YMR231W, strain pep5, stronger effect = lower value 1.01 | S. cerevisiae deletion strains, locus YMR263W, strain SAP30, stronger effect = lower value 0.997 | S. cerevisiae deletion strains, locus YMR307W, strain GAS1, stronger effect = lower value 1.1 and 0.99 | S. cerevisiae deletion strains, locus YNL067W, strain RPL9B, stronger effect = lower value 0.998 | S. cerevisiae deletion strains, locus YNL071W, strain lat1, stronger effect = lower value 0.994 | S. cerevisiae deletion strains, locus YNL128W, strain TEP1, stronger effect = lower value 1.02 | S. cerevisiae deletion strains, locus YNL153C, strain GIM3, stronger effect = lower value 0.989 | S. cerevisiae deletion strains, locus YNL175C, strain NOP13, stronger effect = lower value 1 | S. cerevisiae deletion strains, locus YNL183C, strain NPR1, stronger effect = lower value 0.959 | S. cerevisiae deletion strains, locus YNL197C, strain WHI3, stronger effect = lower value 1 | S. cerevisiae deletion strains, locus YNL209W, strain ssb2, stronger effect = lower value 1 | S. cerevisiae deletion strains, locus YNL224C, strain SQS1, stronger effect = lower value 0.998 | S. cerevisiae deletion strains, locus YNL233W, strain BNI4, stronger effect = lower value 0.985 | S. cerevisiae deletion strains, locus YNL248C, strain rpa49, stronger effect = lower value 0.995 | S. cerevisiae deletion strains, locus YNL250W, strain rad50, stronger effect = lower value 1.01 | S. cerevisiae deletion strains, locus YNL271C, strain bni1, stronger effect = lower value 0.998 | S. cerevisiae deletion strains, locus YNL298W, strain CLA4, stronger effect = lower value 0.998 | S. cerevisiae deletion strains, locus YNL307C, strain MCK1, stronger effect = lower value 1 | S. cerevisiae deletion strains, locus YNL322C, strain KRE1 (second series), stronger effect = lower value 1.02 | S. cerevisiae deletion strains, locus YNL322C, strain KRE1, stronger effect = lower value 1.01 and 0.993 | S. cerevisiae deletion strains, locus YNR049C, strain mso1, stronger effect = lower value 1.01 | S. cerevisiae deletion strains, locus YNR052C, strain pop2, stronger effect = lower value 1.01 | S. cerevisiae deletion strains, locus YOL012C, strain htz1 0.655 | S. cerevisiae deletion strains, locus YOL147C, strain pex11, stronger effect = lower value 1 | S. cerevisiae deletion strains, locus YOR001W, strain rrp6, stronger effect = lower value 1.02 | S. cerevisiae deletion strains, locus YOR061W, strain CKA2, stronger effect = lower value 1.01 | S. cerevisiae deletion strains, locus YOR069W, strain VPS5, stronger effect = lower value 1.01 | S. cerevisiae deletion strains, locus YOR070C, strain gyp1, stronger effect = lower value 1.01 | S. cerevisiae deletion strains, locus YOR080W, strain dia2, stronger effect = lower value 1.03 | S. cerevisiae deletion strains, locus YOR083W, strain WHI5 (second series), stronger effect = lower value 1.03 | S. cerevisiae deletion strains, locus YOR083W, strain WHI5, stronger effect = lower value 1.02 | S. cerevisiae deletion strains, locus YOR106W, strain vam3, stronger effect = lower value 1.06 | S. cerevisiae deletion strains, locus YOR136W, strain idh2, stronger effect = lower value 0.999 | S. cerevisiae deletion strains, locus YOR144C, strain elg1, stronger effect = lower value 1 | S. cerevisiae deletion strains, locus YOR184W, strain ser1, stronger effect = lower value 1.03 | S. cerevisiae deletion strains, locus YOR231W, strain MKK1, stronger effect = lower value 1.01 | S. cerevisiae deletion strains, locus YOR265W, strain rbl2, stronger effect = lower value 1.02 | S. cerevisiae deletion strains, locus YOR270C, strain vph1, stronger effect = lower value 0.961 | S. cerevisiae deletion strains, locus YOR290C, strain snf2, stronger effect = lower value 0.981 | S. cerevisiae deletion strains, locus YOR316C, strain cot1, stronger effect = lower value 1.01 | S. cerevisiae deletion strains, locus YPL051W, strain arl3, stronger effect = lower value 1.01 | S. cerevisiae deletion strains, locus YPL055C, strain LGE1, stronger effect = lower value 0.96 | S. cerevisiae deletion strains, locus YPL078C, strain atp4, stronger effect = lower value 1.05 | S. cerevisiae deletion strains, locus YPL106C, strain sse1, stronger effect = lower value 1.04 | S. cerevisiae deletion strains, locus YPL240C, strain hsp82, stronger effect = lower value 1.01 | S. cerevisiae deletion strains, locus YPL241C, strain CIN2, stronger effect = lower value 1.01 and 0.994 | S. cerevisiae deletion strains, locus YPL256C, strain CLN2, stronger effect = lower value 1.01 | S. cerevisiae deletion strains, locus YPR119W, strain clb2, stronger effect = lower value 1 | S. cerevisiae deletion strains, locus YPR141C, strain kar3, stronger effect = lower value 1 | S. cerevisiae deletion strains, locus YPR163C, strain tif3, stronger effect = lower value 0.989 | S. cerevisiae deletion strains, locus YPR167C, strain met16, stronger effect = lower value 1.01 | S. cerevisiae deletion strains, strain wtn01, stronger effect = lower value 0.985 | S. cerevisiae strains, strain wild type, stronger effect = lower value 1.01
